Data published in PubChem BioAssay AID2061321 (National Center for Advancing Translational Sciences (NCATS), 2025).
Records with an inconclusive call do not appear. Calls of active or inactive are those of the source. Calls follow the shape of the dose curve; as a rule, active = well fitted inhibition curve with a large enough effect; inconclusive = small, poorly fitted or top-dose-only effect; inactive = flat fitted curve, though single readings scatter. Non-standard residues stand in square brackets, D forms with d. Residues, ends and D or L forms follow the SMILES beside them. Dolaproine = CO[C@@H]([C@@H]1CCCN1)[C@@H](C)C(=O)O; Dil = CC[C@H](C)[C@H](NC)[C@@H](CC(=O)O)OC; NMeV = CN[C@H](C(=O)O)C(C)C

Assay: Identification of antibody-drug conjugate (ADC) payloads which are substrates of ATP-binding cassette drug efflux transporters: ABCG2-H460 cell line
Conditions: H460 MX20 (ABCG2) viability, CellTiter-Glo, 48 h
Description: Antibody-drug conjugates (ADCs) feature an antibody recognizing a specific protein joined to a potent toxic payload. Numerous antibody-drug conjugates have received FDA approval; however, clinical resistance arises. Resistance mechanisms include decreased expression or mutation of the antibody target, impaired payload release, or increased expression of ATP-binding cassette (ABC) efflux transporters associated with multidrug resistance. We therefore sought to characterize the interaction of ABC multidrug transporters with ADC payloads. We performed a high-throughput screen with 27 common ADC payloads using cells lines expressing ABC transporters P-glycoprotein (P-gp, encoded by ABCB1) or ABCG2 (encoded by ABCG2). Confirmatory assays were also performed using cells transfected to express P-gp, ABCG2, or MRP1 (encoded by ABCC1). Several commonly used ADC payloads were substrates of P-gp, including calicheamicin gamma1, monomethyl auristatin E, DM1, and DM4. All the pyrrolobenzodiazepines tested - SJG136, SGD-1882, SG2057, and SG3199 - were substrates of P-gp, ABCG2, and MRP1. […] These findings highlight the risk of transporter-mediated resistance with certain ADC payloads and underscore the importance of selecting payloads that evade ABC transporter recognition in future ADC development.
HEK-293 cells were transfected with empty vector (pcDNA) or vector containing the human ABCB1 (MDR-19), ABCG2 (R-5), or ABCC1 gene (MRP1) and were maintained in EMEM with 2 mg/mL G418 added to maintain transporter expression. The HeLa derivative KB-3-1 and the P-gp overexpressing KB-8-5-11 subline were maintained in DMEM; KB-8-5-11 additionally received 100 ng/mL colchicine. H460 parental cells were obtained from the Division of Cancer Treatment and Diagnosis Tumor Repository, National Cancer Institute at Frederick, MD and were cultured in RPMI. The ABCG2 expressing subline H460 MX20 was generated by selecting H460 cells in 20 nM mitoxantrone. Media in all cases was supplemented with 10% FBS and 1% penicillin-streptomycin. We explored 27 common ADC payloads, in two orthogonal, paired cell line sets-a drug selected and transfected set for each transporter--to identify substrates of the ABC transporters P-gp and ABCG2. Compounds were sourced from Levena Biopharma (San Diego, CA), Selleck Chem (Houston, TX), ChemieTek (Indianapolis, IN), or Microsource Discovery Systems (Gaylordsville, CT). Screening was performed as previously described. Briefly, cells were plated at a density of 500 cells/well in 1536 well plates with compounds added using a 1536-head pin tool (Kalypsys, San Diego CA). Cells were incubated with cytotoxic drugs and processed with CellTiter Glo reagent (Promega, Madison, WI) to determine viability after 48 hours. P-gp substrates were identified by comparing compound activity between paired sets of low-expressing (sensitive) and over-expressing (resistant) cell lines.
With CC(C)(C)OC(=O)Nc1ccc2[nH]c(C(=O)N3C[C@@H](CCl)c4c3cc(O)c3ccccc43)cc2c1 the Potency was 2.1 nM (active).
In the case of CC[C@]1(O)CC2CN(CCc3c([nH]c4ccccc34)[C@@](C(=O)OC)(c3cc4c(cc3OC)N(C)[C@H]3[C@@](O)(C(=O)OC)[C@H](OC(C)=O)[C@]5(CC)C=CCN6CC[C@]43[C@@H]65)C2)C1 (stereo partly specified), the Potency is reported as 533 nM (active).
In the case of CC[C@H](C)[C@@H]([C@@H](CC(=O)N1CCC[C@H]1[C@H](OC)[C@@H](C)C(=O)N[C@@H](Cc1ccccc1)C(=O)O)OC)N(C)C(=O)[C@@H](NC(=O)[C@@H](NC)C(C)C)C(C)C (H-[NMeV]V[Dil][Dolaproine]F-OH), the Potency is reported as 5330 nM (active).
In the case of CN(C)CCOc1ccc2[nH]c(C(=O)N3C[C@@H](CCl)c4c3cc(O)c3ccccc43)cc2c1, the Potency is reported as 0.2 nM (active).
In the case of COc1cccc2c1C(=O)c1c(O)c3c(c(O)c1C2=O)C[C@@](O)(C(=O)CO)C[C@@H]3O[C@H]1C[C@H]2[C@H](O[C@@H]3[C@@H](OC)OCCN32)[C@H](C)O1, the Potency is reported as 0.0598 nM (active).
In the case of CCc1c2c(nc3ccc(O)cc13)-c1cc3c(c(=O)n1C2)COC(=O)[C@]3(O)CC, the Potency is reported as 11.9 nM (active).
For CCN[C@H]1CO[C@@H](O[C@H]2[C@H](O[C@H]3C#C/C=C\C#C[C@]4(O)CC(=O)C(NC(=O)OC)=C3/C4=C\CSSSC)O[C@H](C)[C@@H](NO[C@H]3C[C@H](O)[C@H](SC(=O)c4c(C)c(I)c(O[C@@H]5O[C@@H](C)[C@H](O)[C@@H](OC)[C@H]5O)c(OC)c4OC)[C@@H](C)O3)[C@@H]2O)C[C@@H]1OC, the Potency was 1.1 nM (active).
In the case of COC(=O)c1cc2c3c(cc(O)c2[nH]1)N(C(=O)c1cc2cc(OC)c(OC)c(OC)c2[nH]1)CC3CCl (stereo unspecified), the Potency is reported as 0.4 nM (active).
For COc1cccc2c1C(=O)c1c(O)c3c(c(O)c1C2=O)C[C@@](O)(C(=O)CO)C[C@@H]3O[C@H]1C[C@H](N)[C@H](O)[C@H](C)O1, the Potency was 377 nM (active).
For COc1cc2cc(c1Cl)N(C)C(=O)C[C@H](O)[C@]1(C)O[C@H]1[C@H](C)C1C[C@@](O)(NC(=O)O1)[C@H](OC)/C=C/C=C(\C)C2, the Potency was 4750 nM (active).
For CCN(C(C)=O)[C@H]1CO[C@@H](O[C@H]2[C@H](O[C@H]3C#C/C=C\C#C[C@]4(O)CC(=O)C(NC(=O)OC)=C3/C4=C\CSSSC)O[C@H](C)[C@@H](NO[C@H]3C[C@H](O)[C@H](SC(=O)c4c(C)c(I)c(O[C@@H]5O[C@@H](C)[C@H](O)[C@@H](OC)[C@H]5O)c(OC)c4OC)[C@@H](C)O3)[C@@H]2O)C[C@@H]1OC, the Potency was 7.5 nM (active).
